Among the data in PubChem BioAssay AID588674 (Broad Institute, 2011) are inhibition values, retold here.

Molecules are shown by their SMILES. In all, about 360,000 compounds went through this assay and about 1,800 (0.5%) were called active.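 Rule for the calls: active = mean inhibition of at least 75% with every replicate also reaching 75%; inconclusive = mean inhibition at least 75% but some replicate below; inactive = mean inhibition below 75%.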 The full list was thinned out, with actives kept by preference.

The assay is described as follows: reduction of Shn3 3'UTR firefly luciferase signal, primary screen, Schnurri-3 inhibitor project, cell-based, Clone20 osteoblasts, set 2 (AID 588674).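 Note: 0% = median of neutral control wells and 100% = pilot-screen positive control compound.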 Particulars: Clone20 osteoblast Shn3 3'UTR firefly luciferase, 24 h; at 12.5 µM; stronger effect = higher value.
For `CCCCCCCCCCCCn1ccc(=N)cc1`, the inhibition – broadly, the drop in the measured response relative to a control, in per cent – is 90.6% (active).
As for `CCC(=O)c1ccc(OCC(=O)N2CCN(CC(=O)Nc3ccc(C)cc3)CC2)cc1`, the inhibition is 19.6% (inactive).
Then `CCC(C)(O)C(=O)OC1C(=O)OC2CC3C(C)=CC(=O)C(O)C3(C)C3C4(O)OCC23C1C(C)C4O` (stereo not given), with 91.5% (active).
Then `CN1C2C=C(N(C(=O)c3ccc(Cl)cc3)c3ccccc3)CC1CC2` (stereo not given), with -7.65% (inactive); and `Nc1ccc(C(=O)N/N=C2/CN3CCC2CC3)cc1`, with -22.5% (inactive); and `CC(=O)OC1C2(CC3N4C(=O)C5(CO)SSC4(CC31O)C(=O)N5C)OC(C)C(C)(C)C2=O` (stereo not given), with 98.1% (active).
As for `O=C1C2CCN(CC2)C1(CO)CO`, the figure is -25.5% (inactive); as for `CCN1C(=O)C(=Cc2c(C)n(CC(=O)NCC3CCCO3)c3ccccc23)C(=O)N(CC)C1=S` (stereo not given), 1.7% (inactive); as for `Clc1ccc2nc3c(c(-c4ccccc4)c2c1)CNCC3`, 14.4% (inactive).
On to `Cc1ccc(C2CN(C)CC2C(=O)c2ccc(F)cc2)cc1` (stereo not given), for which the inhibition is 6.66% (inactive).
Take `C[C@]12CCC3C(CC[C@H]4[C@H](O)[C@H](O)CC[C@]34C)C1CCC2=O` (stereo not given in full): the inhibition was -16.7% (inactive).
With `Cc1ccc(N2C(=O)NC(=O)C(CCc3ccncc3)(Cc3cccc(Cl)c3Cl)C2=O)cc1` (stereo not given), the inhibition is -0.01% (inactive).
Regarding `O=C1NC(=O)C(CCc2ccccn2)(Cc2cccc(Cl)c2Cl)C(=O)N1c1ccc(Br)cc1` (stereo not given), the inhibition was 13.7% (inactive).
Take `O=C(c1ccccc1)C(O)(CN1CCCCC1)c1ccccc1` (stereo not given): the inhibition is 5.93% (inactive).
On to `Cc1ccc(S(=O)(=O)N(C)c2ccc(C(=O)NCC3(N(C)C)CCCCC3)cc2)cc1`, for which the inhibition is -2.63% (inactive).
